NPC1 promoter act = activators of NPC1 promoter; Potency, µM (titrated, usually from 9.22 µM), most hits filed as activators; 320,000 tested, 2.4% active; Huh7 NPC1 promoter luciferase reporter, 24 h; further: nearly all actives have a fitted effect of over 60% in size
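Quantitative HTS used a cell-based reporter: Huh7 cells stably bearing the NPC1 promoter upstream of luciferase were treated with compounds for 24 h, and promoter activation was read as luminescence.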
ELG1 genotox = inducers of genotoxicity in HEK293T ELG1-luciferase cells; 330,000 tested, 1.3% active; Potency, µM (doses to about 46 µM), usual class: activators; HEK293T ELG1-luciferase reporter, luminescence, 16 h; AID 504466; further: nearly all actives have a fitted effect of over 60% in size
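Screening used a luciferase reporter fused to human ELG1 in HEK293T cells. Luminescence was read on a CCD plate imager after 16 hr exposure and 30 min ONE-Glo incubation.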
FLuc counter = firefly luciferase modulation, counter-screen for miR-21 project; P08659; purified FLuc, Km substrates, luminescence inhibition; Potency, µM (series often up to 57.5 µM), usual class: inhibitors; 360,000 tested, 6.9% active; further: nearly all actives have a fitted effect of over 55% in size
Target sequence (P08659 whole entry, looked up): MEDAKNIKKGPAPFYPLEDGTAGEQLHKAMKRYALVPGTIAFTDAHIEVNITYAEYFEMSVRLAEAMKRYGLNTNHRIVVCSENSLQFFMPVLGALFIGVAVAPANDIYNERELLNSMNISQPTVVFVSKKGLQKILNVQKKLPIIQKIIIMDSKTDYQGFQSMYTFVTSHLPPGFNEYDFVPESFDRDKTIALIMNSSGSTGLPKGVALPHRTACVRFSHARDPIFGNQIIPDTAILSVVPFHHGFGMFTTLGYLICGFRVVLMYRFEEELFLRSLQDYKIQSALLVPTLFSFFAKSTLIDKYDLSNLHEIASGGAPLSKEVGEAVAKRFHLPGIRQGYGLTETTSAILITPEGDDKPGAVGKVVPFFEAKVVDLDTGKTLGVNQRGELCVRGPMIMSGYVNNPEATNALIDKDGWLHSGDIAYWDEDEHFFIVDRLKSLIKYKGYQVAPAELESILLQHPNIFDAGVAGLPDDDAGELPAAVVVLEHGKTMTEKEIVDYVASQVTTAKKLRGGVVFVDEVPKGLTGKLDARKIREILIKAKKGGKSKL
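Purified P. pyralis luciferase, 10 nM final, with Km-level 10 uM D-luciferin and 10 uM ATP in 50 mM Tris acetate pH 7.5, 10 mM Mg acetate, 0.01% Tween-20, 0.05% BSA; 6-point qHTS titration about 60 µM downward; luminescence read.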
SMN2 splice enh = SMN2 splice variant enhancement; 210,000 tested, 2.8% active; HEK293 SMN2-luciferase splicing reporter, luminescence, 30-36 h; Potency, µM (series often up to 46.1 µM), usual class: activators; further: nearly all actives have a fitted effect of over 55% in size
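HEK293 cells carry an SMN2 […]–luciferase reporter in which exon 7 inclusion puts luciferase in frame. Cells were plated 10-12 h before compound addition, then incubated 30-36 h at 37C. ONE-Glo luminescence was read; sodium butyrate at 4.5 mM final served as control.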
Rab9 promoter act = activates the Rab9 promoter | AID 485297 | Huh7 Rab9 promoter-luciferase reporter, luminescence, 24 h | Potency, µM (series often up to 9.22 µM), actives largely listed as activators | 320,000 tested, 2.8% active; further: nearly all actives have a fitted effect of over 60% in size
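Cell-based reporter: Huh7 stable for Rab9 promoter-driven luciferase, plated in reduced-serum medium with 10% FBS at 1500 cells/well, compound-treated 24 h at 37 °C, luminescence read after 10 min reagent.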
Numbers stand for hits; - = inactive; ? = inconclusive; . = no result given; [ ] = remark or other dose. Most compounds without a hit are left out; they make up all but 7.4% or so of the library. The call rests on the fitted dose curve; in most records, active means well fitted curve in the direction sought with a large enough effect; inconclusive means small, poorly fitted or top-dose-only effect, or another doubt; inactive means no such curve, though single readings can be large; an effect the other way counts as inactive or inconclusive.

SMILES | NPC1 promoter act | ELG1 genotox | FLuc counter | SMN2 splice enh | Rab9 promoter act
Cc1oc(/N=C/c2cccc3ccccc23)c(C#N)c1C | - | - | - | - | -
Nc1nc(CSc2n[nH]c(-c3ccccc3)n2)nc(Nc2ccccc2)n1 | - | - | - | - | -
CC[C@H]1C2=C3C(CC[C@H]4C(OCc5ccc(F)cc5C(F)(F)F)OC[C@](C)([C@@H]34)N(C(=O)OC(C)(C)C)C2)C2COC(=O)OCC21 (stereo partly specified) | . | . | . | - | .
Cc1ccc2[nH]cc(CCNC(=O)Nc3ccccc3)c2c1 | - | - | - | - | -
Cc1nnc(N2CCCC(C(=O)NCCc3ccccc3)C2)c2nn(-c3ccccc3)c(C)c12 (stereo unspecified) | . | . | - | . | .
O=c1[nH]c(-c2ccc(-c3cccc(Cl)c3)o2)nc2ccccc12 | . | 2.59µM | . | . | .
Cc1noc(NS(=O)(=O)c2ccc(NC(=O)/C=C/c3ccc(C(C)C)cc3)cc2)c1C | - | - | 11µM | . | -
Nc1nc2c(nc(Br)n2C2OC3COP(=O)(O)O[C@@H]3C2O)c(=O)[nH]1 (stereo partly specified) | - | . | . | . | -
CCOC(=O)c1cnc2cc(-c3ccc(Br)cc3)nn2c1C | ? | ? | ? | . | 2.8µM
O=C(Nc1ccc(F)cc1)c1nsc(Cl)c1Cl | 3.5µM | ? | 4.8µM | 11µM | 3.2µM
CC(=NC1CCCCC1)C1=C(O)c2ccccc2C1=O | 2.8µM | ? | 3.4µM | 16µM | 2.8µM
COC(=O)C(C)Nc1cccc(Br)c1 (stereo unspecified) | - | - | - | . | -
CC(C)c1ccc(-c2csc(NC(=O)c3cccs3)c2C(=O)O)cc1 | - | - | 17µM | . | -
CCN(CC)C(=O)Nc1cnc2ccccc2c1 | - | - | ? | - | ?
Cc1ccc(NC(=O)c2cccc(NC(=O)CC3SC(N4CCCCC4)=NC3=O)c2)nc1 (stereo unspecified) | - | - | 11µM | . | -
O=C(CN1C(=O)COc2ccc(S(=O)(=O)N3CCOCC3)cc21)N1CCN(c2ccccc2F)CC1 | . | . | - | - | .
Fc1ccc(-c2nc3ccncc3[nH]2)cc1 | - | - | ? | - | -
CCOC(=O)c1cnc2c(-c3ccccc3)cnn2c1C | 2.51µM | 8.2µM | 1.9µM | 11.2µM | 1.58µM
Cc1ccc(NC(=O)c2ccc(S(=O)(=O)N3CCCCCC3)cc2)nc1 | - | - | ? | . | -
O=C(Nc1ccc2ccccc2c1)c1cnccn1 | 3.5µM | ? | ? | 11µM | 1µM
Cc1ccc(-n2ncc(C(=O)NC3CCCCC3)c2C2CCN(C(=O)OC(C)(C)C)CC2)cc1 | . | . | - | . | .
CSc1nccc(N/N=C/c2ccccc2)n1 | 1.6µM | ? | 2.7µM | . | 1.4µM
O=C(N/N=C/c1ccc([N+](=O)[O-])o1)c1cc(-c2cccc(Br)c2)nc2ccccc12 | - | - | 4.8µM | - | -
CC(C)CNC(=O)c1cccc(NC(=O)CSc2ccc(Cl)cc2)c1 | - | - | ? | - | -
CSc1nnc(-c2ccccc2Cl)o1 | - | ? | ? | - | -
SMILES | NPC1 promoter act | ELG1 genotox | FLuc counter | SMN2 splice enh | Rab9 promoter act
C/C(=N\Nc1nc2c(s1)CCCC2)c1ccccc1 | ? | ? | 1.1µM | 11µM | 3.5µM
CC1Oc2ccccc2C=C1/C=N/Nc1ccc(C(=O)O)cc1 (stereo unspecified) | ? | 1.2µM | 0.54µM | . | ?
O=[N+]([O-])c1ccc(C(c2sc3nc(-c4ccco4)nn3c2O)N2CCN(c3cccc(Cl)c3)CC2)cc1 (stereo unspecified) | . | . | 19µM | . | .
CC(C)(C)c1ccc(C(=O)Nc2ccc(CN3CCS(=O)(=O)CC3)cc2)cc1 | - | - | 9.53µM | . | -
COc1ccc(-c2cc(-c3ccccc3)nc3c2COc2ccccc2-3)cc1 | . | . | - | - | .
CCn1c(SCC(=O)N/N=C/C(C)=C/c2ccco2)nnc1-c1ccccc1 | - | - | 15µM | - | -
CC(=O)Nc1ccc(NC(=S)Nc2ccc(F)cc2)cc1 | - | - | - | - | -
O=[N+]([O-])c1ccc2nc(-c3ccccc3[N+](=O)[O-])[nH]c2c1 | - | - | ? | - | -
N/C(=N\OC(=O)COc1ccc(Cl)cc1Br)c1ccncc1 | 3.5µM | 8.2µM | 11µM | 11µM | 3.5µM
COc1cc(OC)cc(-c2nc3nc(C)c(CCC(=O)Nc4cc(C)cc(C)c4)c(C)n3n2)c1 | . | . | - | - | .
O=C(Nc1cccc2ncccc12)c1ccc(-c2ccc(Br)cc2)o1 | - | - | 10.7µM | - | -
Clc1ccc(-c2nc(C3CCCCC3)no2)cc1 | 3.2µM | - | 4.8µM | ? | 3.2µM
CCc1nc2oc3ccc(C)cc3c(=O)c2cc1C(=O)OC | 3.55µM | ? | 3.01µM | . | 3.55µM
Cc1ccc(NC(=O)CCSc2ccccn2)cc1 | 3.55µM | ? | 6.01µM | 14.1µM | 3.16µM
COc1ccc(C(=O)/C=C(\N)C(F)(F)F)c(O)c1 | - | - | 11µM | - | -
Cc1cccc(C)c1NC(=O)c1ccc(N2CCCC2=O)cc1 | - | - | - | . | -
CCOc1ccc(OCC)c(NC(=O)C(NS(=O)(=O)c2cccs2)c2ccccc2)c1 (stereo unspecified) | . | . | - | - | .
COc1ccccc1N1CCN(S(=O)(=O)c2c(C)sc3ncn(CC(=O)Nc4ccc(C)cc4Br)c(=O)c23)CC1 | . | . | - | - | .
O=C(CCCl)N1CCN(c2nc(-c3ccccc3)cs2)CC1 | ? | - | 15.1µM | . | ?
COc1ccc(S(=O)(=O)Nc2ccccc2OC)cc1NC(=O)c1cc2ccccc2oc1=O | 4µM | ? | 12µM | . | 4µM
CCn1c(CCCOc2ccc(Cl)cc2Cl)nnc1SCC(=O)Nc1cc(F)ccc1C | - | - | 16.9µM | - | -
NC(=O)c1cccnc1Nc1ccccc1F | - | ? | - | - | -
Cc1ccc(C(=O)Nc2cccc(N(C)S(C)(=O)=O)c2)cc1S(=O)(=O)Nc1ccccc1 | - | - | - | - | -
COc1cc(/C=N/OCC(=O)NC23CC4CC(CC(C4)C2)C3)ccc1OCc1ccccc1 | - | - | 15µM | . | -
Cc1ccc(C(=O)/C=C/Nc2cccc(O)c2)cc1 | - | 4.1µM | 0.38µM | 25µM | ?
SMILES | NPC1 promoter act | ELG1 genotox | FLuc counter | SMN2 splice enh | Rab9 promoter act
Cc1ccc(CNc2ncnc3onc(C)c23)cc1 | . | . | - | . | .
Cc1ccc(N/C=C/C(=O)c2ccccc2)cc1Br | 4µM | ? | 0.6µM | . | 3.2µM
Cc1c(C)c(C)c(C(=O)c2ccc(NC(=O)c3ccccc3C(=O)O)cc2)c(C)c1C | - | - | - | . | -
O=C(NCc1cccc(Cl)c1)c1cccn1-c1nnc(N2CCCC2)s1 | . | . | - | . | .
CCOc1ccccc1CNC(=O)CCCN1C(=O)c2cccnc2Oc2ccc(Cl)cc21 | . | . | - | . | .
CC(=O)Oc1ccc(C(=O)Nc2cccc(C(=O)NC(C)(C)C)c2)cc1 | - | - | 19µM | - | -
COc1ccc(Cl)cc1C(=O)NCc1nc(-c2cccc(C)c2)no1 | . | . | - | - | .
CCOc1ccc(OCC)c(NC(=O)CC(C)n2nc(C)cc2C)c1 (stereo unspecified) | . | . | - | . | .
COCCNc1ncnc2c1cnn2-c1cc(Cl)ccc1C | . | . | - | . | .
COc1ccc(NC(=S)Nc2cc(-c3ccccc3)[nH]n2)cc1Cl | - | - | ? | - | -
Cc1ccc2nc(N/C(=N/S(=O)(=O)c3ccc(F)cc3)c3ccccc3)sc2c1 | - | - | 8.5µM | ? | ?
CCCCn1c(-c2ccccc2)cnc1SCC(=O)NCCc1ccc(OC)c(OC)c1 | - | - | 16.9µM | - | -
NS(=O)(=O)O | . | . | . | - | .
CC(C)[C@@H](C(=O)O)N1C(=O)c2ccccc2C1=O | . | . | . | -[9.22 µM] | .
O=C(Nc1ccc(F)c(Cl)c1)c1nsc(Cl)c1Cl | 2.2µM | 21µM | 2.4µM | . | 2.8µM

Source: PubChem (National Center for Advancing Translational Sciences (NCATS))
